HEK293 cAMP cs – parental HEK293 cAMP activation (counter-screen); AID 938; 2.5% of 73,000 active; parental HEK293 CNG cAMP sensor, membrane potential fluorescence; Potency, µM (highest dose often 57.1 µM), hits mostly activators; further: nearly all actives have a fitted effect of over 55% in size
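Parental HEK 293 cells stably expressing a modified CNG channel (no TSHR) report cAMP rise as membrane depolarization. Membrane potential dye with 100 uM RO 20-1724 was loaded for 60 min at room temperature, then compound added for 30 min; fluorescence read at 590 nm.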
ERK AVP block – inhibitors of vasopressin-stimulated ERK signaling pathway | AID 995 | 0.99% of 72,000 active | HEK293-V1b, vasopressin-stimulated pERK AlphaScreen | Potency, µM (top dose mostly 57.5 µM), usual class: inhibitors; further: nearly all actives have a fitted effect of over 55% in size
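qHTS, compounds titrated on V1b-expressing HEK293 cells. Preincubation 30 min at 37C, vasopressin 25 nM for 5 min, lysis 10 min, bead incubation 5 hr at room temperature.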
CRE-bla Fsk – modulators of forskolin-stimulated CRE signaling in CHO cells. Potency, µM (series often up to 38.2 µM), usual class: activators. CHO CRE-bla reporter (cAMP response element driving beta-lactamase), forskolin EC10, beta-lactamase ratio. 2.5% of 71,000 active; active means well fitted activation curve with a large enough effect in the signal ratio, with a control signal flat, not every such curve was filed as active; inconclusive means small, poorly fitted or top-dose-only effect, or effect the other way, or a change in a side signal; the % refers to the signal ratio
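CRE-bla CHO reporter cells treated with compound titration plus EC10 NKH 477 (water-soluble forskolin), incubated 3 h at 37 °C; CCF4 loading 2 h at room temperature, 460/530 nm emission ratio read, AC50 values derived for positive or negative modulators.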
TSHR ag – activates the human thyroid stimulating hormone receptor; P16473; Potency, µM (top dose mostly 57.1 µM), actives largely listed as activators; HEK293-CNG-TSHR cells (CNG channel as cAMP sensor), membrane potential dye, cAMP; 0.48% of 73,000 active; AID 926; active means well fitted activation curve with a large enough effect in the main read-out, with a control signal flat, not every such curve was filed as active; inconclusive means small, poorly fitted or top-dose-only effect, or a change in a side signal; inactive means no such curve, though single readings can be large or run the other way; reference of the percent scale not stated here;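 further: the control signal comes from parental cells without the receptor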
Target sequence (P16473 whole entry, looked up): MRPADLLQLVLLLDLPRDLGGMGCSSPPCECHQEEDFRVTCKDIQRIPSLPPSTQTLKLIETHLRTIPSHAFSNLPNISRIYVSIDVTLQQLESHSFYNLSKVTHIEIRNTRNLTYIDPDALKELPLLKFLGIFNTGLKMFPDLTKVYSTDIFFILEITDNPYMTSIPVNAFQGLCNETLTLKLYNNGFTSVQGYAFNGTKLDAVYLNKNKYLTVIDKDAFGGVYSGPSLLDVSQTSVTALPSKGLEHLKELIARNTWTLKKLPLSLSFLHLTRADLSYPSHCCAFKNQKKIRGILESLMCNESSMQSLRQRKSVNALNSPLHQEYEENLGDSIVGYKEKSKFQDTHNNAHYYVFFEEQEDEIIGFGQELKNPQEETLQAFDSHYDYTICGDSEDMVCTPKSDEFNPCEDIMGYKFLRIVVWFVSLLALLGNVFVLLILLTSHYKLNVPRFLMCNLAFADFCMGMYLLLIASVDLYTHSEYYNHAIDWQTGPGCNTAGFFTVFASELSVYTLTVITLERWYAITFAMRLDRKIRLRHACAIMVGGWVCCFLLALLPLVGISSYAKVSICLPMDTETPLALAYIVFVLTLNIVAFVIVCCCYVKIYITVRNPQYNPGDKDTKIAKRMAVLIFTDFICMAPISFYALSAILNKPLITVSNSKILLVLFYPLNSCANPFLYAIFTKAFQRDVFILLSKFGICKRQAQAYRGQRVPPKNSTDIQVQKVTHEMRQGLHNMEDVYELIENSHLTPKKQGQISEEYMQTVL
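HEK 293 cells stably expressing TSHR and a modified CNG channel, with CNG-only parental cells as counterscreen, were preloaded 60 min at room temperature with membrane potential dye containing 100 uM RO 20-1724. Compound exposure was 30 min, and depolarization was read as fluorescence at 590 nm.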
Tau filament bind – tau filament binding. recombinant tau filaments, thioflavin S fluorescence, 15 h; filaments grown with octadecylsulfate alongside compound. Potency, µM (doses to about 57.1 µM). 2% of 71,000 active. AID 596;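 further: actives lower thioflavin S fluorescence by blocking filaments or displacing dye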
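Recombinant tau protein (human, 1 uM final) plus 30 uM ODS in HEPES pH 7.4 with NaCl, DTT and thioflavine S. Compound present from the start; fluorescence at 510 nm after 15 h, 37 C.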
Hits are given with their value; ! = not confirmed by another sample; [ ] = another dose, or the depositor's remark. The list is not random: actives were taken first. Their share in the collection is about 7.6%. Unless noted, the call rests on the fitted dose curve; in most records, active means well fitted curve in the direction sought with a large enough effect; inconclusive means small, poorly fitted or top-dose-only effect, or another doubt; inactive means no such curve, though single readings can be large; an effect the other way counts as inactive or inconclusive.

`Cn1nc(-c2ccc(Cl)cc2)c2cc(C(=O)N3CCOCC3)sc21` gave HEK293 cAMP cs inactive, ERK AVP block inconclusive, CRE-bla Fsk 6.31µM, TSHR ag inactive and Tau filament bind inactive.
For COc1ccccc1N1CCN(CCCNc2c(C)c(=O)n(C)c(=O)n2C)CC1 the results were HEK293 cAMP cs inactive, ERK AVP block inactive, CRE-bla Fsk inactive, TSHR ag inactive and Tau filament bind inactive.
CC(c1nnc(SCC(=O)c2c(N)n(C)c(=O)n(C)c2=O)n1-c1ccc(Cl)cc1)N(C)C (stereo not given) was read as HEK293 cAMP cs inactive, ERK AVP block 40µM, CRE-bla Fsk inactive, TSHR ag inactive and Tau filament bind inactive.
Screening CCN1C(=O)[C@H]2[C@H]3[C@H](O)[C@H](O)C/C(=N/OC[C@@H](O)COCc4ccco4)[C@@H]3CC[C@@H]2C1=O returned HEK293 cAMP cs inactive[11.4 µM], ERK AVP block inactive[11.5 µM] and TSHR ag inactive[11.4 µM].
Screening CCN(CC)c1ccc(NC(=O)c2cnc3ccccn3c2=O)c(C)c1 returned HEK293 cAMP cs inactive and TSHR ag inactive.
Screening O=C(O)CCC(=O)c1ccc2c(c1)OCCO2 returned HEK293 cAMP cs 20µM, CRE-bla Fsk inactive, TSHR ag inconclusive and Tau filament bind inactive.
Screening CN1CCN(c2nc(-c3ccccc3C(F)(F)F)nc3ccccc23)CC1 returned HEK293 cAMP cs inactive, ERK AVP block inconclusive, CRE-bla Fsk inconclusive, TSHR ag inactive and Tau filament bind inactive.
COc1ccc(-c2noc(CCC(=O)NCCN(C)Cc3ccccc3)n2)cc1 was read as HEK293 cAMP cs inconclusive, ERK AVP block inactive, CRE-bla Fsk inconclusive, TSHR ag inconclusive and Tau filament bind inactive.
O=C(c1csc2c1CCCC2)N1CCN(c2ncccn2)CC1 was read as HEK293 cAMP cs inactive, ERK AVP block inactive, CRE-bla Fsk inactive, TSHR ag inactive and Tau filament bind inactive.
Screening CNCCCC1c2ccccc2C=Cc2ccccc21 returned HEK293 cAMP cs inactive, ERK AVP block inactive, CRE-bla Fsk inactive, TSHR ag inactive and Tau filament bind 5µM!.
Oc1c(C(Nc2nc3ccccc3s2)c2ccco2)ccc2cccnc12 (stereo not given) was read as HEK293 cAMP cs inactive, ERK AVP block inconclusive, CRE-bla Fsk inconclusive, TSHR ag inactive and Tau filament bind inactive.
For Cc1ccc(-c2nnc(SCC(=O)N3CC(C)CC(C)C3)o2)cc1C (stereo not given) the results were HEK293 cAMP cs 16µM, ERK AVP block inconclusive, CRE-bla Fsk inactive, TSHR ag inconclusive and Tau filament bind inactive.
`CCc1ccc2oc(-c3cc(N)cc(C)c3O)nc2c1` gave HEK293 cAMP cs inactive, ERK AVP block inactive, CRE-bla Fsk inactive, TSHR ag inactive and Tau filament bind 13µM.
Screening Cc1cccc2cc(CN(Cc3ccco3)S(=O)(=O)c3ccc4c(c3)OCCO4)c(=O)[nH]c12 returned HEK293 cAMP cs inactive, ERK AVP block 10µM, CRE-bla Fsk inactive, TSHR ag inactive and Tau filament bind inactive.
For O=C(Nc1nc2ccccc2s1)C1CCCN1S(=O)(=O)c1ccc(Cl)cc1 (stereo not given) the results were HEK293 cAMP cs inactive, ERK AVP block 20µM, CRE-bla Fsk inconclusive and Tau filament bind inactive.
`COc1ccccc1C(=O)Nc1c2c(nn1-c1cccc(C)c1C)CS(=O)(=O)C2` gave HEK293 cAMP cs 5.01µM, ERK AVP block inactive, CRE-bla Fsk 1.58µM, TSHR ag inconclusive and Tau filament bind inactive.
COc1ccc(-c2nc(C#N)c(NCCc3ccccc3)o2)cc1OC was read as HEK293 cAMP cs inactive, ERK AVP block 16µM, CRE-bla Fsk inconclusive, TSHR ag inactive and Tau filament bind inactive.
Cc1ccc2cccc(S(=O)(=O)Nc3ccc4c(c3)OCO4)c2n1 was read as HEK293 cAMP cs inactive, ERK AVP block inactive, CRE-bla Fsk inconclusive and Tau filament bind 7.94µM.
For COc1ccc(CN(C)CC(=O)c2c(N)n(Cc3ccccc3)c(=O)n(C)c2=O)c(OC)c1 the results were HEK293 cAMP cs inconclusive, ERK AVP block inactive, CRE-bla Fsk inactive, TSHR ag inconclusive and Tau filament bind inactive.
CC(C)C[C@@H](CC(=O)N[C@@H](CCCN)CC(=O)N[C@@H]1CCNC[C@H]1C(=O)N[C@H](CC(=O)N[C@@H](CCC(=O)O)CC(=O)O)Cc1ccccc1)NC(=O)[C@@H]1CNCC[C@H]1N was read as HEK293 cAMP cs inconclusive, CRE-bla Fsk inactive, TSHR ag inconclusive and Tau filament bind inactive.
`C=C1CC[C@@H](O)C/C1=C/C=C1\CCC[C@]2(C)[C@@H]1CC[C@H]2[C@@H](C)/C=C\[C@@H](C)C(C)C` gave HEK293 cAMP cs inactive, CRE-bla Fsk inconclusive, TSHR ag inactive and Tau filament bind inactive.
COCCN(CCOC)c1ncnc2c1cnn2-c1ccc(Cl)cc1 was read as HEK293 cAMP cs inactive, ERK AVP block inactive, CRE-bla Fsk 10µM, TSHR ag inactive and Tau filament bind inactive.
For O=C(NC1CCCCC1)c1cc2nc(-c3ccco3)cc(C(F)(F)F)n2n1 the results were HEK293 cAMP cs inactive, ERK AVP block inactive, CRE-bla Fsk inactive, TSHR ag inactive and Tau filament bind inactive.
`Cc1occc1-c1nnc(SCC(=O)N2CCOCC2)o1` gave HEK293 cAMP cs inactive, ERK AVP block inactive, CRE-bla Fsk inactive, TSHR ag inactive and Tau filament bind inactive.
Screening c1coc(-c2nc3c4c5c(sc4ncn3n2)CCCC5)c1 returned HEK293 cAMP cs inconclusive, ERK AVP block inactive, CRE-bla Fsk inactive, TSHR ag inconclusive and Tau filament bind inactive.
For COC(=O)c1nnn(-c2nonc2N)c1CSc1ccccn1 the results were HEK293 cAMP cs 32µM, ERK AVP block inconclusive, CRE-bla Fsk inconclusive, TSHR ag inconclusive and Tau filament bind inactive.
`CCCN(CCC)C(C(=O)Nc1cccc(OC)c1)c1ccccc1` (stereo not given) gave HEK293 cAMP cs 25µM, ERK AVP block inactive, CRE-bla Fsk inconclusive, TSHR ag inconclusive and Tau filament bind inactive.
`CCCCCn1c(CN(C)Cc2ccccc2)nc2c1c(=O)n(C)c(=O)n2C` gave HEK293 cAMP cs 20µM, ERK AVP block inactive, CRE-bla Fsk inconclusive, TSHR ag inconclusive and Tau filament bind inactive.
Screening c1ccc(CNc2ncnc3c2cnn3-c2ccccc2)cc1 returned HEK293 cAMP cs inconclusive, ERK AVP block inactive, CRE-bla Fsk inconclusive, TSHR ag inconclusive and Tau filament bind inactive.
C=C/C(C)=C/[C@]1(C)SC(=O)C(C)=C1O was read as HEK293 cAMP cs inactive, ERK AVP block inactive, CRE-bla Fsk inactive, TSHR ag inactive and Tau filament bind inactive.
For COC(=O)[C@@]1(Cc2ccc(F)cc2)[C@H]2c3cc(C(=O)N(C)C)n(Cc4ccc(C(F)(F)F)nc4)c3C[C@H]2CN1C(=O)c1ccccc1 the results were HEK293 cAMP cs inconclusive, ERK AVP block inactive, CRE-bla Fsk inconclusive, TSHR ag inconclusive and Tau filament bind inactive.
For CN(CCc1ccc(Cl)c(Cl)c1)CCN1CCCCCC1 the results were HEK293 cAMP cs inconclusive, ERK AVP block inactive, CRE-bla Fsk inactive, TSHR ag inconclusive and Tau filament bind inactive.
Screening O=C(Nc1cnn(C23CC4CC(CC(C4)C2)C3)c1)c1cnn2c(C(F)(F)F)cc(-c3ccco3)nc12 returned HEK293 cAMP cs inactive, ERK AVP block inconclusive, CRE-bla Fsk inactive, TSHR ag inactive and Tau filament bind 2µM.

Screens deposited in PubChem BioAssay by National Center for Advancing Translational Sciences (NCATS).
